This note sets out measurements from the antibiotic and cytotoxicity screens of Wong et al. (2023).

Hit rate of the full screen: of about 39,000 compounds, about 3,300 (8.5%) were called active. The sample holds actives, similar compounds and a random draw of the others, so the mix is not that of the screen.

The experiment has as its system HepG2. In words: cytotoxicity call (relative viability < 0.9). Conditions: 10 µM.
Turning to `C[C@H](CO)N1C[C@H](C)[C@H](CN(C)C(=O)c2cccnc2)Oc2ncc(-c3ccc(C(=O)N(C)C)cc3)cc2C1=O`, the cytotoxicity call was “inactive”.

Consider `N#CCOc1cccc2ccccc12`, for which the cytotoxicity call is “inactive”.

Take `Cc1ccc(S(=O)(=O)Nc2ccc3c(c2)C(=O)N([C@H](C)CO)C[C@H](C)[C@H](CN(C)Cc2ccc(C(F)(F)F)cc2)O3)cc1`: the cytotoxicity call was “active”.

In the case of `C[C@@H]1CCCCO[C@@H](CN(C)Cc2ccc(C(=O)Nc3ccccc3N)cc2)[C@@H](C)CN([C@H](C)CO)C(=O)c2cc(NC(=O)c3ccccc3)ccc2O1`, the cytotoxicity call was “active”.

With `C[C@@H]1CCCCO[C@@H](CN(C)Cc2ccncc2)[C@@H](C)CN([C@H](C)CO)C(=O)c2cc(NS(C)(=O)=O)ccc2O1`, the cytotoxicity call is “inactive”.

Regarding `COc1ccc(NC(=O)Nc2ccc3c(c2)CC(=O)N([C@H](C)CO)C[C@@H](C)[C@H](CN(C)CC2CCCCC2)O3)cc1`, the cytotoxicity call was “inactive”.

`C[C@@H]1CCCCO[C@@H](CN(C)C(=O)Nc2ccc(C(F)(F)F)cc2)[C@H](C)CN([C@@H](C)CO)C(=O)c2cc(NC(=O)CCC(F)(F)F)ccc2O1`: the cytotoxicity call was “inactive”.

Consider `C[C@H](CO)N1C[C@H](C)[C@@H](CN(C)Cc2ccc3c(c2)OCO3)Oc2c(NC(=O)C3CCOCC3)cccc2C1=O`, for which the cytotoxicity call is “inactive”.

For the compound `Nc1cccc(O)c1`, the cytotoxicity call was “inactive”.

For the compound `O=C1CCC(c2ccc(O)cc2)CC1`, the cytotoxicity call is “inactive”.

Take `C[C@@H]1CN([C@H](C)CO)C(=O)c2cc(-c3cccnc3)cnc2O[C@@H]1CN(C)Cc1ccc(-c2ccccc2)cc1`: the cytotoxicity call is “inactive”.

For `C[C@H]1CN([C@@H](C)CO)C(=O)Cc2cc(NC(=O)Nc3ccc(C(F)(F)F)cc3)ccc2O[C@@H]1CN(C)C(=O)Nc1ccccc1`, the cytotoxicity call is “inactive”.

Consider `COc1ccc(NC(=O)Nc2ccc3c(c2)CC(=O)N([C@H](C)CO)C[C@@H](C)[C@@H](CN(C)Cc2ccc(-c4ccccc4)cc2)O3)cc1`, for which the cytotoxicity call was “active”.

As to `COc1ccccc1S(=O)(=O)N(C)C[C@@H]1Oc2cc(C#CCC(C)C)ccc2S(=O)(=O)N([C@@H](C)CO)C[C@H]1C`, the cytotoxicity call was “inactive”.

Take `Cc1ccc(S(=O)(=O)Nc2cccc3c2O[C@H](CN(C)S(=O)(=O)c2c(C)noc2C)[C@@H](C)CN([C@H](C)CO)C3=O)cc1`: the cytotoxicity call was “inactive”.

As to `COc1ccc(NC(=O)Nc2ccc3c(c2)C(=O)N([C@H](C)CO)C[C@H](C)[C@H](CN(C)CC2CCCCC2)OCCCC[C@@H](C)O3)cc1`, the cytotoxicity call was “inactive”.

For `O=C(C[C@@H]1C[C@H]2c3cc(NC(=O)NC4CCCC4)ccc3O[C@H]2[C@H](CO)O1)NCc1ccc(Oc2ccccc2)cc1`, the cytotoxicity call was “inactive”.

Take `O=c1cc(-c2cccc(O)c2)oc2ccc(O)cc12`: the cytotoxicity call is “inactive”.

As to `COc1ccccc1CNC(=O)C[C@H]1C[C@H]2c3cc(NC(=O)Cc4ccncc4)ccc3O[C@H]2[C@H](CO)O1`, the cytotoxicity call is “inactive”.

`COc1ccc2c3c([nH]c2c1)[C@@H](CO)N(Cc1ccncc1)C[C@]13CCN(CC1)Cc1ccc(cc1)-c1ccccn1`: the cytotoxicity call was “inactive”.

Consider `C[C@@H]1CN([C@H](C)CO)C(=O)Cc2cc(NC(=O)Cn3cnnn3)ccc2O[C@H]1CN(C)C(=O)NC1CCCCC1`, for which the cytotoxicity call is “inactive”.

On to `O=c1c(O)c(-c2ccc(O)c(O)c2)oc2cc(O)ccc12`, for which the cytotoxicity call is “active”.

With `C[C@@H]1CN([C@H](C)CO)C(=O)Cc2cc(NC(=O)CCCCCC(=O)Nc3ccccc3N)ccc2O[C@H]1CN(C)Cc1ccc(C(F)(F)F)cc1`, the cytotoxicity call was “inactive”.

Turning to `O=C(C[C@H]1CC[C@H]2[C@@H](COC[C@@H](O)CN2C(=O)Nc2ccc(Cl)cc2)O1)NC1Cc2ccccc2C1`, the cytotoxicity call was “active”.

As to `O=C(Nc1ccc2c(c1)[C@@H]1C[C@@H](CC(=O)N3CCc4ccccc4C3)O[C@H](CO)[C@@H]1O2)C1CCOCC1`, the cytotoxicity call was “inactive”.

On to `C[C@H]1CN([C@@H](C)CO)C(=O)Cc2cc(NC(=O)NC3CCCCC3)ccc2O[C@@H]1CN(C)S(=O)(=O)c1cn(C)cn1`, for which the cytotoxicity call is “inactive”.

Take `Cc1ccc(C(=O)Oc2ccc(/C=N/c3cccs3)cc2)cc1`: the cytotoxicity call is “active”.

On to `C[C@@H]1CN([C@@H](C)CO)C(=O)c2cc(NS(=O)(=O)c3ccc(F)cc3)ccc2O[C@@H](C)CCCCO[C@@H]1CN(C)C(=O)Nc1ccc(F)cc1`, for which the cytotoxicity call was “inactive”.

In the case of `C[C@H](CO)N1C[C@H](C)[C@H](CN(C)C(=O)Nc2ccc3c(c2)OCO3)Oc2ccc(NS(C)(=O)=O)cc2CC1=O`, the cytotoxicity call is “inactive”.

Turning to `Cc1noc(C)c1NC(=O)Nc1ccc2c(c1)C(=O)N([C@H](C)CO)C[C@@H](C)[C@@H](CN(C)C(=O)Nc1ccc(C(F)(F)F)cc1)O2`, the cytotoxicity call is “inactive”.

With `COc1ccc(S(=O)(=O)Nc2ccc3c(c2)C(=O)N([C@H](C)CO)C[C@@H](C)[C@H](CN(C)Cc2ccc(Oc4ccccc4)cc2)O3)cc1`, the cytotoxicity call was “active”.

Consider `COc1ccccc1S(=O)(=O)N1C[C@@H](O)COC[C@@H]2O[C@H](CC(=O)O)CC[C@H]21`, for which the cytotoxicity call was “inactive”.

For the compound `CC(CN(C)C)CN1c2ccccc2CCc2ccccc21.O=C(O)C=CC(=O)O` (stereo not drawn), the cytotoxicity call is “active”.

Consider `CO[C@H]1CN(C)C(=O)c2cc(NS(=O)(=O)c3cn(C)cn3)ccc2OC[C@@H](C)N(CCC(F)(F)F)C[C@@H]1C`, for which the cytotoxicity call is “inactive”.

Regarding `COc1ccc([Si](C)(C)[C@H]2[C@H](CC(=O)N3CCC[C@H]3CO)O[C@@]3(C(=O)N(Cc4ccc(N5C(=O)c6cccc7cccc5c67)cc4)c4ccccc43)[C@@H]2C)cc1`, the cytotoxicity call was “inactive”.

`COc1ccccc1CNC(=O)C[C@@H]1CC[C@H]2[C@@H](COC[C@H](O)CN2C(=O)Nc2ccc(Cl)cc2)O1`: the cytotoxicity call was “inactive”.

Take `COc1ccc([Si](C)(C)[C@H]2[C@H](CC(=O)N3Cc4ccccc4C[C@H]3CO)O[C@@]3(C(=O)N(Cc4ccc(N5C(=O)c6cccc7cccc5c67)cc4)c4ccccc43)[C@@H]2C)cc1`: the cytotoxicity call was “inactive”.

With `C[C@H]1CN([C@@H](C)CO)C(=O)c2cc(C#Cc3ccccc3)cnc2O[C@@H]1CN(C)S(=O)(=O)c1ccccc1F`, the cytotoxicity call was “inactive”.

Regarding `CN1C(=O)c2cc(NC(=O)c3ccc(F)c(F)c3)ccc2OC[C@H]2O[C@@H](CC(=O)N3CCOCC3)CC[C@@H]21`, the cytotoxicity call is “inactive”.

Turning to `C[C@@H]1CCCCO[C@@H](CN(C)C(=O)Cc2ccccc2)[C@@H](C)CN([C@H](C)CO)C(=O)c2cc(NC(=O)NC3CCCCC3)ccc2O1`, the cytotoxicity call was “inactive”.

`O=C(O)CNC(=O)C(=O)O`: the cytotoxicity call was “active”.

In the case of `CCCNC(=O)N[C@@H]1C=C[C@H](CC(=O)N2CCN(C)CC2)O[C@@H]1CO`, the cytotoxicity call was “inactive”.

Consider `C=C(C)[C@H]1CC=C(C)CC1`, for which the cytotoxicity call was “inactive”.

Consider `C[C@@H]1CN([C@H](C)CO)C(=O)c2cc(NC(=O)CCC(F)(F)F)ccc2O[C@@H](C)CCCCO[C@@H]1CN(C)Cc1ccncc1`, for which the cytotoxicity call is “inactive”.

`COc1ccc(cc1)NC(=O)N1CC[C@]2(CC1)CN([C@@H](CO)c1[nH]c3cc(ccc3c12)OC)C(=O)CN1CCOCC1`: the cytotoxicity call was “inactive”.

For `C[C@H](CO)N1C[C@H](C)[C@H](CN(C)Cc2ccc3c(c2)OCO3)Oc2ccc(NC(=O)Nc3cccc4ccccc34)cc2C1=O`, the cytotoxicity call is “inactive”.

`C[C@@H]1CN([C@H](C)CO)C(=O)c2cccc(NS(=O)(=O)c3ccccc3)c2O[C@@H]1CN(C)Cc1ccc(-c2ccccc2)cc1`: the cytotoxicity call was “active”.

On to `C[C@@H]1CCCCO[C@@H](CN(C)S(=O)(=O)c2cccs2)[C@H](C)CN([C@H](C)CO)C(=O)c2cc(NC(=O)Cc3ccccc3)ccc2O1`, for which the cytotoxicity call was “active”.

Turning to `C[C@@H]1CN([C@H](C)CO)C(=O)Cc2cc(NC(=O)CCC(F)(F)F)ccc2O[C@@H]1CN(C)S(=O)(=O)c1ccccc1`, the cytotoxicity call was “inactive”.

Turning to `CCOCc1c[nH]c(=O)[nH]c1=O`, the cytotoxicity call was “inactive”.

For the compound `C[C@@H]1CN([C@@H](C)CO)C(=O)Cc2cc(NC(=O)CCC(F)(F)F)ccc2O[C@H]1CN(C)Cc1ccc(Cl)c(Cl)c1`, the cytotoxicity call was “active”.

`C[C@@H]1CCCCO[C@H](CN(C)Cc2ccccc2)[C@@H](C)CN([C@H](C)CO)C(=O)c2cc(NS(=O)(=O)c3ccc(Cl)cc3)ccc2O1`: the cytotoxicity call was “inactive”.

Take `C[C@H]1CN([C@@H](C)CO)C(=O)c2cc(NC(=O)c3ccncc3)ccc2O[C@H]1CN(C)Cc1ccc(Oc2ccccc2)cc1`: the cytotoxicity call is “inactive”.

For the compound `COc1ccc(S(=O)(=O)N(C)C[C@H]2Oc3ccc(NS(=O)(=O)c4ccc(F)cc4)cc3CC(=O)N([C@@H](C)CO)C[C@H]2C)cc1`, the cytotoxicity call was “inactive”.

Turning to `COC(=O)[C@H]1c2cc3c(c(O)c2[C@@H](O[C@@H]2O[C@H](C)[C@H](OC)[C@](C)(OC)[C@@H]2OC)C[C@@]1(C)O)C(=O)c1c(O)cc2c(c1C3=O)O[C@H]1O[C@@]2(C)[C@@H](O)[C@H](N(C)C)[C@@H]1O`, the cytotoxicity call is “active”.

`C[C@@H]1CN([C@@H](C)CO)C(=O)c2cccc(NS(=O)(=O)c3ccccc3)c2O[C@@H]1CN(C)Cc1ccc(Oc2ccccc2)cc1`: the cytotoxicity call was “inactive”.

In the case of `Cc1cc(C(=O)Nc2cccc3c2O[C@@H](CN(C)S(=O)(=O)c2ccc(Cl)cc2)[C@H](C)CN([C@@H](C)CO)C3=O)n(C)n1`, the cytotoxicity call is “inactive”.

With `Cc1noc(C)c1NC(=O)Nc1ccc2c(c1)C(=O)N([C@H](C)CO)C[C@@H](C)[C@@H](CN(C)C(=O)C1CCCCC1)OCCCC[C@H](C)O2`, the cytotoxicity call is “inactive”.

In the case of `COc1ccc(NC(=O)Nc2ccc3c(c2)C(=O)N([C@@H](C)CO)C[C@@H](C)[C@@H](CN(C)Cc2ccccc2)OCCCC[C@@H](C)O3)cc1`, the cytotoxicity call is “active”.

For the compound `CCc1nc2ccc(C(=O)Nc3cc(-c4ccccc4)ccc3OC)cn2c1N(CCN(C)C)CC1CC1`, the cytotoxicity call was “active”.

For `C[C@H](CO)N1C[C@H](C)[C@@H](CN(C)Cc2ccc(C(F)(F)F)cc2)OCCCC[C@H](C)Oc2ccc(NC(=O)CCCN(C)C)cc2C1=O`, the cytotoxicity call is “inactive”.

Consider `CO[C@@H]1CN(C)C(=O)c2ccc(NC(=O)C3CC3)cc2OC[C@@H](C)N(C(=O)C2CCOCC2)C[C@@H]1C`, for which the cytotoxicity call was “inactive”.

`C[C@H](CO)N1C[C@H](C)[C@H](CN(C)C(=O)Nc2ccccc2)Oc2ccc(NS(C)(=O)=O)cc2CC1=O`: the cytotoxicity call is “inactive”.
